The target in one assay is CDK9. Nature of the assay: pooled miR-30 sensor sort-seq; sequence = guide strand. As to conditions: shRNA.
The sequence TTAGCAGCCTTCATGTCCCTAT came in with a sensor-assay potency score (higher = more potent) of -0.0117. The same measure, in the same setting: in the case of TTTTAGAAGCTGAAGGATCTTG it was -0.461. The same measure, in the same setting: under TTCTTCAGAGCCACCTTCTGGC stands 0.0361.

Consider TATATACTACCCTTGCAGCGGT, for which the sensor-assay potency score (higher = more potent) is -0.627.

The target of the next assay is CDKL2. The assay is described as above. As to conditions: shRNA.
With TAGATAAAGAAACATTTCTGGC, the sensor-assay potency score (higher = more potent) is -0.719. For TTTCAGGCAACCTTACTCCAGC, the sensor-assay potency score (higher = more potent) is -0.594.

The sequence TTTAAATAGTTTATAATCCTTA came in with a sensor-assay potency score (higher = more potent) of -0.355.

TAGTAACTTGATTTCTCGCATT gave a sensor-assay potency score (higher = more potent) of -0.927.

TTTAACTGTAGTTCTTGGGAAA returned a sensor-assay potency score (higher = more potent) of -0.938. Sequence TTAGTAACTTGATTTCTCGCAT showed a sensor-assay potency score (higher = more potent) of 0.346.
Note: reference of the scale not given here.
